# Reference: PubChem BioAssay (NCATS)
# Records with an inconclusive call do not appear. The source holds several records for some structures; these can differ, active in one and inactive in another. Active and inactive are the calls of the source. Calls come from the whole dose curve; as a rule, active = well fitted inhibition curve with a large enough effect; inconclusive = small, poorly fitted or top-dose-only effect; inactive = flat fitted curve, though single readings scatter.
# Target: Glutathione peroxidase 1 (Homo sapiens) (UniProt P07203)
# Assay: Primary qHTS Assay for Inhibitors of Recombinant Selenoprotein Glutathione Peroxidase 1 (GPX1) (AID 1845191); note: nearly all actives have a fitted effect of over 65% in size; for activity, negative = inhibition: % is set by controls: 0 for no effect and ±100 for the full control effect
# Details: recombinant GPX1, GR-coupled NADPH fluorescence, 15 min; series mostly up to 48.8 µM; activity, negative = inhibition: at the top concentration
# Outline: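 10 nM GPX1 + cpd, 30 min RT; start w/ 1 mM GSH, 0.5 mM cumene hydroperoxide, 0.5 mM NADPH, 100 nM GR, 0.01% BSA; buffer 50 mM Tris-HCl pH 7.5, 2 mM EDTA, 150 mM NaCl; Fl 340/450, 0 & 15 min.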
# Potency is the fitted concentration of half-maximal effect.
# Sequence of Glutathione peroxidase 1 (Homo sapiens) (P07203 whole entry, looked up): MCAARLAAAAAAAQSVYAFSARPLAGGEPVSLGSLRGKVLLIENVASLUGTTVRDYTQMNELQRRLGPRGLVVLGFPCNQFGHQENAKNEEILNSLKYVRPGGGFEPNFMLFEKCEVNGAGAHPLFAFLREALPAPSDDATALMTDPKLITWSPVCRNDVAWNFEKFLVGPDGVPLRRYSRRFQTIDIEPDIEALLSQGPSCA
SMILES,"activity, negative = inhibition",outcome,Potency
CCCn1cc2c(nc(NC(=O)Nc3ccc(OC)cc3)n3nc(-c4ccco4)nc23)n1,-9.26% (inactive),–,–
O=C(NCC(=O)N1CCCC1)Nc1ccc2cnccc2c1,-5.77% (inactive),–,–
CC(C)NC(=O)COc1cccc(-c2nc(Nc3ccc4[nH]ncc4c3)c3ccccc3n2)c1,0.297% (inactive),–,–
C/C=C/C=C/c1cc2c(C=O)c(O)c(CC=C(C)C)cc2o1,–,inactive,–
CC[C@H](C)/C=C(C)/C=C/C1=CC2=CC(=O)[C@]3(C)OC(=O)[C@@H](C(C)=O)[C@@H]3C2=CO1,–,inactive [at 27.7 µM],–
Cn1ncnc1[C@@H]1c2n[nH]c(=O)c3cc(F)cc(c23)N[C@H]1c1ccc(F)cc1,-18.6% (inactive),–,–
COc1ccc(-c2c(C)nn3c(NCCN4CCOCC4)cc(C)nc23)cc1OC,–,inactive,–
CN(C)C(=O)Nc1cc(-c2ccccc2)ccc1N(C)C,-8.22% (inactive),–,–
Cn1ncnc1[C@H]1c2n[nH]c(=O)c3cc(F)cc(c23)N[C@@H]1c1ccc(F)cc1,–,–,inactive
COc1ccc2nc3n[nH]c(C)c3c(NCCOCCO)c2c1,–,–,inactive
CC/C(C)=C/C(=O)OC1C(OC2(C)CCC3C(C4C(C)CCC42)C3(C)C)OC(C)C(O)C1O (centres undefined),–,inactive [at 27.7 µM],–
S=C(c1ccc(-c2ccc(Cl)c(Cl)c2)o1)N1CCCCC1,–,–,25.5 µM (active)
O=C(Nc1ncc([N+](=O)[O-])s1)c1ccccc1O,–,inactive,–
Cc1ccc(CNc2ncnc3ccc(-c4ccc(CO)o4)cc23)o1,-19.2% (inactive),–,–
CCC(CC)C(c1ccc(Nc2nc3ccccc3s2)cc1)n1cncn1 (centres undefined),1.98% (inactive),–,–
COc1ccc2cc3c(NC(=O)c4ccco4)nn(C)c3nc2c1,-16.6% (inactive),–,–
O=C([C@@H](Cc1cccc(C(F)(F)F)c1)NS(=O)(=O)c1cc(F)c2c(c1)CCNC2)N1CCCC1,–,inactive,–
C#CC(=O)N(c1ccc(OC)cc1OC)C(C(=O)NCC(=O)OCC)c1cccs1 (centres undefined),2.6% (inactive),–,–
COc1ccc(C#Cc2ccc(C(=O)N3CCC[C@@H](O)C3)c(F)c2)cc1,–,inactive,–
O=C(O)c1cc(N(Cc2ccc(C3CCCCC3)cc2)C(=O)c2ccc(Oc3ccccc3)cc2)ccc1O,–,inactive,–
Cn1sc(=O)n(Cc2ccccc2)c1=O,-0.935% (inactive),–,–

# Target: Phospholipid hydroperoxide glutathione peroxidase GPX4 (Homo sapiens) (UniProt P36969)
# Assay: Primary qHTS Assay for Inhibitors of Recombinant Selenoprotein Glutathione Peroxidase 4 (GPX4) (AID 1845192); note: nearly all actives have a fitted effect of over 65% in size; for activity change, negative = inhibition: % is set by controls: 0 for no effect and ±100 for the full control effect
# Details: recombinant GPX4, GR-coupled NADPH fluorescence, 15 min; series mostly up to 50 µM; activity change, negative = inhibition: at the top concentration
# Outline: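 NADPH consumption, followed by fluorescence at 340/450 nm between 0 and 15 min, reports GPX4 activity via coupled glutathione reductase (100 nM). Enzyme 200 nM was pre-exposed to compound 30 min; 0.5 mM cumene hydroperoxide and 1 mM GSH served as substrates.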
# Sequence of Phospholipid hydroperoxide glutathione peroxidase GPX4 (Homo sapiens) (P36969 whole entry, looked up): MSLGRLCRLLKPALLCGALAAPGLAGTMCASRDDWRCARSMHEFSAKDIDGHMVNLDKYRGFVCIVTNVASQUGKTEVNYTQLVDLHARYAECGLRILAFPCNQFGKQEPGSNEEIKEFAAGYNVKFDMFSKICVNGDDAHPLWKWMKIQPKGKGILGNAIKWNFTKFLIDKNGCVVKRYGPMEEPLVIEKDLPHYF
SMILES,"activity change, negative = inhibition",outcome,Potency
Oc1cccc(-c2c3nc(c(-c4cccc(O)c4)c4ccc([nH]4)c(-c4cccc(O)c4)c4nc(c(-c5cccc(O)c5)c5ccc2[nH]5)CC4)C=C3)c1,-17.3% (inactive),–,–
CC(=O)S[C@@H]1CC2=CC(=O)CC[C@]2(C)[C@H]2CC[C@@]3(C)[C@@H](CC[C@@]34CCC(=O)O4)[C@H]12,–,inactive,–
Cc1c(Cl)cccc1S(=O)(=O)Nc1nc(NCCc2ccccc2)nc2c1CN(Cc1ccccc1)CC2,-19.3% (inactive),–,–
Cn1ncc(Cl)c1-c1cc(C(=O)N[C@H](CN)Cc2ccc(F)c(F)c2)oc1Cl,1.44% (inactive),–,–
Cc1cc2c(F)c(Oc3ncnn4cc(OCC(C)OC(=O)C(C)N)c(C)c34)ccc2[nH]1 (centres undefined),-7.38% (inactive),–,–
CC1(C)S[C@@H]2[C@H](NC(=O)C(C(=O)Oc3ccc4c(c3)CCC4)c3ccccc3)C(=O)N2[C@H]1C(=O)O (some centres undefined),–,–,8.91 µM (active)
COc1cc2c(cc1OC)CN(C(=O)/C=C/c1c(-c3ccccc3)n(C)c3ncccc13)CC2,-9.54% (inactive),–,–
COc1cc(F)c(F)c(Nc2ccc(I)cc2F)c1NS(=O)(=O)C1(CC(O)CO)CC1 (centres undefined),-3.95% (inactive),–,–
O=C(CCCN1CCC(n2c(=S)[nH]c3ccccc32)CC1)c1ccc(F)cc1,–,–,4.47 µM (active)
N#Cc1ccc(Nc2nc(-c3ccc(O)cc3O)cs2)cc1C(F)(F)F,-28.3% (inactive),–,–
CS(=O)(=O)c1ccc(Oc2cc(F)cc(C#N)c2)c2c1[C@H](O)C(F)(F)C2,-5.58% (inactive),–,–
CS(=O)(=O)Nc1cc2occ(NC=O)c(=O)c2cc1Oc1ccccc1,–,–,18 µM (active) and inactive
C=C1/C(=C/C=C2\CCC[C@]3(C)[C@@H]([C@H](C)/C=C/[C@H](O)C4CC4)CC[C@@H]23)C[C@@H](O)C[C@@H]1O,-13.9% (inactive),–,–
COC(=O)N1CC2(CC2)C[C@H](C(=O)NO)[C@H]1C(=O)N1CCN(c2ccccc2)CC1,3.14% (inactive),–,–
CN(C)C(CCOc1cccc2ccccc12)c1ccccc1 (centres undefined),10.2% (inactive),–,–
COCC(c1ccc(C(F)(F)F)cc1)N1CCN(C2(C)CCN(C(=O)c3c(C)ncnc3C)CC2)CC1C (centres undefined),11.7% (inactive),–,–
CCOC(=O)COc1ccc2c(=O)cc(-c3ccccc3)oc2c1,-33.4% (inactive),–,–
NCCCC[C@H](NC(=O)[C@@H]1CCCN1C(=O)[C@@H]1CSSC[C@H](N)C(=O)N[C@@H](Cc2ccc(O)cc2)C(=O)N[C@@H](Cc2ccccc2)C(=O)N[C@@H](CCC(N)=O)C(=O)N[C@@H](CC(N)=O)C(=O)N1)C(=O)NCC(N)=O,–,–,17.8 µM (active)

# Target: Luciferin 4-monooxygenase (Photinus pyralis) (UniProt P08659)
# Assay: Primary firefly luciferase (FLuc) qHTS assay for identification of artifact compounds. (AID 1845220); note: nearly all actives have a fitted effect of over 60% in size;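 for activity change, negative = inhibition: plate controls were DMSO vehicle for no effect and no enzyme for full effect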
# Details: purified firefly luciferase, luminescence, 5 min; series mostly up to 54.1 µM; activity change, negative = inhibition: at the top concentration
# Outline: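 FLuc 10 nM; luciferin 10 uM; ATP 10 uM; Tris-acetate pH 7.6, Mg-acetate 10 mM; 15 min RT preincubation; 5 min reaction; luminescence.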
SMILES,outcome,"activity change, negative = inhibition",Potency
CCCn1cc2c(nc(NC(=O)Nc3ccc(OC)cc3)n3nc(-c4ccco4)nc23)n1,inactive,–,–
O=C(NCC(=O)N1CCCC1)Nc1ccc2cnccc2c1,–,-10.4% (inactive),–
Cc1c(Cl)cccc1S(=O)(=O)Nc1nc(NCCc2ccccc2)nc2c1CN(Cc1ccccc1)CC2,inactive,–,–
Cn1ncc(Cl)c1-c1cc(C(=O)N[C@H](CN)Cc2ccc(F)c(F)c2)oc1Cl,inactive,–,–
Cc1cc2c(F)c(Oc3ncnn4cc(OCC(C)OC(=O)C(C)N)c(C)c34)ccc2[nH]1 (centres undefined),inactive,–,–
CC[C@H](C)/C=C(C)/C=C/C1=CC2=CC(=O)[C@]3(C)OC(=O)[C@@H](C(C)=O)[C@@H]3C2=CO1,inactive,–,–
COc1cc2c(cc1OC)CN(C(=O)/C=C/c1c(-c3ccccc3)n(C)c3ncccc13)CC2,–,-0.836% (inactive),–
COc1cc(F)c(F)c(Nc2ccc(I)cc2F)c1NS(=O)(=O)C1(CC(O)CO)CC1 (centres undefined),inactive,–,–
Cn1ncnc1[C@@H]1c2n[nH]c(=O)c3cc(F)cc(c23)N[C@H]1c1ccc(F)cc1,–,4.44% (inactive),–
N#Cc1ccc(Nc2nc(-c3ccc(O)cc3O)cs2)cc1C(F)(F)F,–,-11.8% (inactive),–
COc1ccc(-c2c(C)nn3c(NCCN4CCOCC4)cc(C)nc23)cc1OC,inactive,–,–
Cn1ncnc1[C@H]1c2n[nH]c(=O)c3cc(F)cc(c23)N[C@@H]1c1ccc(F)cc1,–,-12.9% [at 25.7 µM] (inactive),–
COc1ccc2nc3n[nH]c(C)c3c(NCCOCCO)c2c1,–,-23.8% (inactive),–
CC/C(C)=C/C(=O)OC1C(OC2(C)CCC3C(C4C(C)CCC42)C3(C)C)OC(C)C(O)C1O (centres undefined),inactive [at 25.7 µM],–,–
S=C(c1ccc(-c2ccc(Cl)c(Cl)c2)o1)N1CCCCC1,–,–,1.69 µM (active)
O=C(Nc1ncc([N+](=O)[O-])s1)c1ccccc1O,–,–,0.849 µM (active)
Cc1ccc(CNc2ncnc3ccc(-c4ccc(CO)o4)cc23)o1,–,4.41% (inactive),–
CCC(CC)C(c1ccc(Nc2nc3ccccc3s2)cc1)n1cncn1 (centres undefined),–,-0.766% (inactive),–
C=C1/C(=C/C=C2\CCC[C@]3(C)[C@@H]([C@H](C)/C=C/[C@H](O)C4CC4)CC[C@@H]23)C[C@@H](O)C[C@@H]1O,inactive,–,–
COc1ccc2cc3c(NC(=O)c4ccco4)nn(C)c3nc2c1,–,-19.4% (inactive),–
O=C([C@@H](Cc1cccc(C(F)(F)F)c1)NS(=O)(=O)c1cc(F)c2c(c1)CCNC2)N1CCCC1,–,0.927% (inactive),–
CN(C)C(CCOc1cccc2ccccc12)c1ccccc1 (centres undefined),inactive,–,–
C#CC(=O)N(c1ccc(OC)cc1OC)C(C(=O)NCC(=O)OCC)c1cccs1 (centres undefined),inactive,–,–
COc1ccc(C#Cc2ccc(C(=O)N3CCC[C@@H](O)C3)c(F)c2)cc1,–,-7.41% (inactive),–
COCC(c1ccc(C(F)(F)F)cc1)N1CCN(C2(C)CCN(C(=O)c3c(C)ncnc3C)CC2)CC1C (centres undefined),inactive,–,–
